A short description of test [1]: Quantitative High-Throughput drug screen in 47 multiple myeloma cell lines against the NCATS MIPE library collection: KMS20_JCRB cell viability assay (AID 1918973). Further: nearly all actives have a fitted effect of over 45% in size. The method in brief:
(§1)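 Primary qHTS used for cherry-picking: cells at 500/well, library compounds for 48 h (37C, 5% CO2), luminescent ATP assay.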

Test [2] in a line: Quantitative High-Throughput drug screen in 47 multiple myeloma cell lines against the NCATS MIPE library collection: MOLP8_DSMZ cell viability assay (AID 1918977). Further: nearly all actives have a fitted effect of over 45% in size. Summed up:
(§2)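 Myeloma cells (500/well) treated with MIPE 4.0 compounds for 48 h at 37 °C, 5% CO2. Viability read as ATP via CellTiter-Glo luminescence after 5 min at RT; DMSO-only wells = 100%, media-only = 0% viability.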

Test [3] can be described thus: Quantitative High-Throughput drug screen in 47 multiple myeloma cell lines against the NCATS MIPE library collection: NCIH929_DSMZ cell viability assay (AID 1918978). Further: nearly all actives have a fitted effect of over 35% in size. The method in brief: as §2
Test [4] in a line: Quantitative High-Throughput drug screen in 47 multiple myeloma cell lines against the NCATS MIPE library collection: OCIMY1_PLB cell viability assay (AID 1918979). Further: nearly all actives have a fitted effect of over 35% in size. The method in brief: as §2
Test [5] in a line: Quantitative High-Throughput drug screen in 47 multiple myeloma cell lines against the NCATS MIPE library collection: OCIMY7_PLB cell viability assay (AID 1918987). Further: nearly all actives have a fitted effect of over 65% in size. Conditions: OCI-MY7 myeloma viability, CellTiter-Glo ATP, 48 h; viability (% of DMSO): at 45.8 µM (top of the series). Summed up: as §2
On the technique in general: In ATP-based viability assays light output follows the ATP content of the culture.

Test [6] can be described thus: Quantitative High-Throughput drug screen in 47 multiple myeloma cell lines against the NCATS MIPE library collection: OPM1_PLB cell viability assay (AID 1918989). Further: nearly all actives have a fitted effect of over 40% in size. Summed up: as §2
Test [7] in a line: Quantitative High-Throughput drug screen in 47 multiple myeloma cell lines against the NCATS MIPE library collection: SKMM1_PLB cell viability assay (AID 1919863). Further: nearly all actives have a fitted effect of over 35% in size. Conditions: SKMM1 myeloma viability, CellTiter-Glo ATP, 48 h; viability: active compounds read low. The method in brief: as §2
Test [8] is described as follows: Quantitative High-Throughput drug screen in 47 multiple myeloma cell lines against the NCATS MIPE library collection: U266_ATCC cell viability assay (AID 1919864). Further: nearly all actives have a fitted effect of over 35% in size. Summed up:
as §2

Test [9] is described as follows: Quantitative High-Throughput drug screen in 47 multiple myeloma cell lines against the NCATS MIPE library collection: XG6_PLB cell viability assay (AID 1919865). Further: nearly all actives have a fitted effect of over 40% in size. Summed up:
as §2

Test [10] is described as follows: Quantitative High-Throughput drug screen in 47 multiple myeloma cell lines against the NCATS MIPE library collection: MMM1_PLB cell viability assay (AID 1918976). Further: nearly all actives have a fitted effect of over 35% in size. The method in brief:
as §2

Test [11] in a line: Quantitative High-Throughput drug screen in 47 multiple myeloma cell lines against the NCATS MIPE library collection: L363_DSMZ cell viability assay (AID 1918984). Further: nearly all actives have a fitted effect of over 40% in size. Conditions: L363 myeloma viability, CellTiter-Glo ATP luminescence, 48 h; viability (% of control): at 45.8 µM (top of the series). Summed up: as §2
Test [12] in a line: Quantitative High-Throughput drug screen in 47 multiple myeloma cell lines against the NCATS MIPE library collection: OCIMY5_PLB cell viability assay (AID 1918988). Further: nearly all actives have a fitted effect of over 65% in size. Summed up: as §2
The nature of test [13]: Quantitative High-Throughput drug screen in 47 multiple myeloma cell lines against the NCATS MIPE library collection: XG1_PLB cell viability assay (AID 1919866). Further: nearly all actives have a fitted effect of over 35% in size. Summed up:
as §2

Test [14] in a line: Quantitative High-Throughput drug screen in 47 multiple myeloma cell lines against the NCATS MIPE library collection: MM1S_ATCC cell viability assay (AID 1918980). Further: nearly all actives have a fitted effect of over 45% in size. Summed up:
as §2

A short description of test [15]: Quantitative High-Throughput drug screen in 47 multiple myeloma cell lines against the NCATS MIPE library collection: LP1_DSMZ cell viability assay (AID 1918982). Further: nearly all actives have a fitted effect of over 35% in size. The method in brief:
as §2

Test [16] can be described thus: Quantitative High-Throughput drug screen in 47 multiple myeloma cell lines against the NCATS MIPE library collection: KMS28PE_JCRB cell viability assay (AID 1918983). Further: nearly all actives have a fitted effect of over 35% in size. Summed up: as §2
Test [17] in a line: Quantitative High-Throughput drug screen in 47 multiple myeloma cell lines against the NCATS MIPE library collection: KMS34_JCRB cell viability assay (AID 1918985). Further: nearly all actives have a fitted effect of over 40% in size. The method in brief:
as §2

Test [18] is described as follows: Quantitative High-Throughput drug screen in 47 multiple myeloma cell lines against the NCATS MIPE library collection: KMS26_JCRB cell viability assay (AID 1918975). Further: nearly all actives have a fitted effect of over 45% in size. The method in brief:
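Luminescent ATP measurement with CellTiter-Glo gives viability, scaled between DMSO-only wells (100%) and media-only wells (0%). Cells, 500 per well, faced library compounds for 48 hours at 37C.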

A short description of test [19]: Quantitative High-Throughput drug screen in 47 multiple myeloma cell lines against the NCATS MIPE library collection: MM1R_ATCC cell viability assay (AID 1918981). Further: nearly all actives have a fitted effect of over 35% in size. Summed up:
as §2

Test [20] in a line: Quantitative High-Throughput drug screen in 47 multiple myeloma cell lines against the NCATS MIPE library collection: KMS21BM_JCRB cell viability assay (AID 1918974). Conditions: ATP luminescence, 48 h; viability: at 45.8 µM (top of the series). Summed up:
as §1

Inconclusive results are not listed. Values without a mark were called inactive. Calls of active or inactive are those of the source. The call rests on the fitted dose curve; in most records, active means well fitted curve in the direction sought with a large enough effect; inconclusive means small, poorly fitted or top-dose-only effect, or another doubt; inactive means no such curve, though single readings can be large; an effect the other way counts as inactive or inconclusive.
Potency means the concentration at half of the fitted maximal effect.

Regarding `CC(C)n1c(C=C[C@H](O)C[C@H](O)CC(=O)O)c(-c2ccc(F)cc2)c2ccccc21`, the Potency in test [1] was 20.9 µM (active); in test [2] it was 2.96 µM (active); in [3], 13.2 µM (active); in test [5], 4.18 µM (active); in test [6], 5.26 µM (active); in test [7] it was 16.6 µM (active). The results for the Potency in test [8] and in test [9] were 4.18 µM (active) and 16.6 µM (active), respectively. In addition, the Potency result in [4] was “inactive”.
Take `CCCCN(CCCC)CC(O)c1cc(Cl)cc2c1-c1ccc(Cl)cc1C2=Cc1ccc(Cl)cc1` (stereo unspecified): the Potency is 11.8 µM (active) in [1]; 23.5 µM (active) in test [10]; 26.4 µM (active) in test [3]; 26.4 µM (active) in test [5]; 10.5 µM (active) in test [12]; 18.7 µM (active) in test [6]. Also, the Potency in test [7] was 33.2 µM (active); in test [9], 26.4 µM (active); in test [13] it was 23.5 µM (active). Further, the Potency result in [11] and in test [8] was “inactive” throughout.
As a reminder, the viability is a read-out of living cells in per cent, often relative to untreated cells. Regarding `CC[C@H](C)C(=O)O[C@H]1C[C@H](O)C=C2C=C[C@H](C)[C@H](CC[C@@H](O)C[C@@H](O)CC(=O)O)[C@H]21`, the Potency entry in test [1], in test [2], in test [3], in [4], in [14] and in [15] was “inactive” in each case. Moreover, the Potency result in test [16], in test [11], in test [17], in test [5], in test [12] and in [6] was “inactive” in each case. Also, the Potency entry in [8] and in test [9] was “inactive” each time. In test [7], the viability was 102%.
For the compound `CC[C@@H]([C@H](C)O)n1ncn(-c2ccc(N3CCN(c4ccc(OCC5CO[C@@](Cn6cncn6)(c6ccc(F)cc6F)C5)cc4)CC3)cc2)c1=O` (stereo partly specified), the Potency result in test [1], in test [14] and in [6] was “inactive” throughout. Moreover, the Potency in test [10] was 16.6 µM (active); in [12], 18.7 µM (active); in test [9], 20.9 µM (active).
Regarding `CC(C)CNc1ccnc(NCc2csc(-c3ccccc3)n2)n1`, the Potency was 16.6 µM (active) in test [18]; 5.9 µM (active) in test [10]; 20.9 µM (active) in [2]; 20.9 µM (active) in test [3]; 20.9 µM (active) in test [14]; 18.7 µM (active) in [19]. Moreover, the Potency in test [15] is 11.8 µM (active); in test [11], 1.87 µM (active); in test [5], 16.6 µM (active); in test [12], 14.8 µM (active); in [8], 20.9 µM (active); in test [9], 16.6 µM (active).
Turning to `CC[C@H]1OC(=O)[C@H](C)[C@@H](O[C@H]2C[C@@](C)(OC)[C@@H](O)[C@H](C)O2)[C@H](C)[C@@H](O[C@@H]2O[C@H](C)C[C@H](N(C)C)[C@H]2O)[C@](C)(O)C[C@H](C)C(=NOCOCCOC)[C@H](C)[C@@H](O)[C@]1(C)O`, the Potency entry in [1], in [3], in test [4], in [19], in test [17] and in test [6] was “inactive” in each case. The Potency result in test [9] and in test [13] was “inactive” throughout. The Potency in test [14] was 20.9 µM (active).
As to `CO[C@H]1/C=C\O[C@@]2(C)Oc3c(C)c(O)c4c(O)c(c(C=NN5CCN(C6CCCC6)CC5)c(O)c4c3C2=O)NC(=O)C(C)=CC=C[C@H](C)[C@H](O)[C@@H](C)[C@@H](O)[C@@H](C)[C@H](OC(C)=O)[C@H]1C`, the Potency is 20.9 µM (active) in test [18]; 5.26 µM (active) in [10]; 8.33 µM (active) in test [2]; 0.105 µM (active) in test [3]; 9.35 µM (active) in [4]; 0.296 µM (active) in [14]. Also, the Potency is 0.187 µM (active) in [19]; 1.87 µM (active) in test [15]; 0.418 µM (active) in [16]; 2.96 µM (active) in [17]; 0.418 µM (active) in [12]; 0.264 µM (active) in [6]. In addition, the Potency in [7] is 7.43 µM (active); in test [8], 16.6 µM (active); in [9], 0.105 µM (active).
Consider `N#CC1(c2cccc(C(=O)Nc3cc(Oc4ccc5nc(NC(=O)C6CC6)sc5n4)ccc3F)c2Cl)CC1`, for which the Potency in [1] is 0.469 µM (active); in test [3], 6.62 µM (active); in test [4], 0.332 µM (active); in test [19], 14.8 µM (active); in [7], 2.96 µM (active); in [9], 1.48 µM (active). Besides, in test [13], the Potency was 2.35 µM (active). In addition, in test [17], the Potency entry was “inactive”.
With `N#Cc1c(N(CC(=O)O)CC(=O)O)sc(C(=O)O)c1CC(=O)O`, in [1], the Potency was 16.6 µM (active). The Potency entry in [4], in test [15], in test [16] and in test [8] was “inactive” in each case. Also, in test [7], the viability is 102%.
On to `CCN1CCN(c2ccc(Nc3cc(N(C)C(=O)Nc4c(Cl)c(OC)cc(OC)c4Cl)ncn3)cc2)CC1`, for which the Potency in [1] is 2.09 µM (active); in [12], 13.2 µM (active); in test [6], 0.0235 µM (active); in [9], 6.62 µM (active); in test [13], 11.8 µM (active). Moreover, the Potency result in test [3], in [4] and in test [8] was “inactive” in each case.
On to `CCCCCCCCCCCCCC(=O)N[C@H](CO)[C@H](O)c1ccc([N+](=O)[O-])cc1`, for which the Potency was 23.5 µM (active) in [1]; 23.5 µM (active) in test [3]; 18.7 µM (active) in [19]; 16.6 µM (active) in test [16]; 16.6 µM (active) in [5]; 26.4 µM (active) in test [6]. Also, the Potency in test [7] is 7.43 µM (active); in [9] it was 23.5 µM (active); in test [13], 20.9 µM (active). The Potency entry in test [4] and in test [8] was “inactive” throughout.
In the case of `COc1ccc(C=CC(=O)Nc2ccccc2C(=O)O)cc1OC`, the Potency in test [1] is 11.8 µM (active); in test [14] it was 11.8 µM (active); in test [13], 6.62 µM (active). Besides, the Potency entry in test [2], in test [4], in test [16], in test [17] and in test [6] was “inactive” throughout.
As for `Cc1cc(-c2ncc(CC(=O)Nc3ccc(-c4cnccn4)cn3)cc2C)ccn1`, the Potency is 18.7 µM (active) in [20]; 16.6 µM (active) in [10]; 20.9 µM (active) in test [3]; 16.6 µM (active) in test [16]; 14.8 µM (active) in test [11]; 11.8 µM (active) in test [12]. The Potency in test [6] was 8.33 µM (active); in test [8], 20.9 µM (active); in test [9] it was 14.8 µM (active); in test [13], 16.6 µM (active). Besides, in [4], the Potency entry was “inactive”. The viability in [7] is 117%.
On to `CC1(C)C(N(O)C(=O)Nc2ccc(Cl)cc2)N(c2ccc(Cl)cc2)C(=O)N1CC(=O)NN=CC=Cc1ccc([N+](=O)[O-])o1` (stereo unspecified), for which the Potency in test [18] was 8.33 µM (active); in [10] it was 14.8 µM (active); in test [2] it was 3.72 µM (active); in [3], 7.43 µM (active); in test [4], 8.33 µM (active); in [14] it was 9.35 µM (active). The Potency in test [19] was 5.26 µM (active); in test [15], 16.6 µM (active); in [16], 8.33 µM (active); in test [17], 7.43 µM (active); in test [12], 7.43 µM (active); in test [6], 11.8 µM (active). Besides, the Potency in [7] was 13.2 µM (active); in [8], 10.5 µM (active); in [9], 10.5 µM (active); in test [13] it was 8.33 µM (active).

Values taken from PubChem BioAssay (NCATS).
